This note sets out measurements from PubChem BioAssay.

Activity calls are given as the source filed them. Unless noted, the rule behind the calls is not given here.

In assay [1] the test system is Wnt5a (protein binding on small-molecule microarray). The experiment in a line: Wnt5a binders on small-molecule microarray, primary screen, biophysical, 635/667 nm fluorescence (AID 1142).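 Note: fluorescence read at 667 nm with signal to noise per printed feature.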 As to conditions: 635 nm fluorescence, higher = more signal.
Assay [2] can be described thus: cell viability in Huh7 cells, primary screen, cytotoxicity control for HCV replication inhibitor project, CellTiter-Glo luminescence, basal, 48 h (AID 1143).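 Note: Huh7 hepatoma cells carrying a hepatitis C replication reporter with no stimulus; test concentration not given here.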 The settings on record: Huh7 HCV replicon, higher = more signal, called active from +8 up or from −8 down. On the technique in general: In ATP-based viability assays light output follows the ATP content of the culture.

A short description of assay [3]: P. aeruginosa biofilm formation inhibitors, primary screen, PAO1 strain, BacTiter-Glo luminescence, LB-PBS (AID 1144). As to conditions: 12 h, higher = more signal.
The nature of assay [4]: CREB reporter modulators without forskolin, primary screen, cell-based, PC12, CRE-LacZ reporter, unstimulated (AID 1145). The settings on record: no forskolin, luminescence, 4.5 h, higher = more signal, called active from +8 up or from −8 down.
A short description of assay [5]: CREB reporter modulators under forskolin, primary screen, cell-based, PC12, CRE-LacZ reporter, forskolin-stimulated (AID 1146).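 Note: PC12 cells with 6xCRE LacZ reporter stimulated by forskolin 10 µM; beta-galactosidase reporter signal reflecting CREB driven transcription.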 As to conditions: luminescence, 4.5 h, higher = more signal, called active from +8 up or from −8 down.
Assay [6] concerns the target Streptavidin (Streptomyces avidinii) (UniProt P22629). Description: streptavidin binders on small-molecule microarray, primary screen, artefact control for SMM compound annotation, biophysical, 635/667 nm fluorescence (AID 1147).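 Note: signal reflects streptavidin binding to arrayed compounds as a control protein.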 As to conditions: streptavidin binding, higher = more signal.
Assay [7] can be described thus: small-molecule binders of probe aInhba, primary screen, biochemical, small-molecule microarray, 635/667 nm fluorescence (AID 1148).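 Note: score merges 667nm spot fluorescence with signal-to-noise for antibody binding to printed compounds.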 As to conditions: higher = more signal.
In assay [8] the target is Torsin-1A (Homo sapiens) (UniProt O14656). The experiment in a line: torsin A binders from cell lysate, primary screen, small-molecule microarray, wild-type, 635/667 nm (AID 1149). The settings on record: COS7 hTOR1A-WT lysate, 635 nm fluorescence, higher = more signal.
Chain of Torsin-1A (Homo sapiens) (O14656 whole entry, looked up): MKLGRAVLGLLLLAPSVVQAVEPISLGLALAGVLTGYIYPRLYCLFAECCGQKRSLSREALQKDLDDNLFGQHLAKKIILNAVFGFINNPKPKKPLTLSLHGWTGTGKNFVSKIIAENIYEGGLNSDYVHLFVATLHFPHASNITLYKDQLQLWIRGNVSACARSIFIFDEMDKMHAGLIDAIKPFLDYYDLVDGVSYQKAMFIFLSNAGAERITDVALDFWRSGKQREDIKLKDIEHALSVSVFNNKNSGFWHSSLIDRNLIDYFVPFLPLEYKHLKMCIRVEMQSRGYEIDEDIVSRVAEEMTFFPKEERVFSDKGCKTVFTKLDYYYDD
The target is the same in assay [9]. Description: small-molecule binders of mutant TOR1A in lysate, primary screen, cell lysate, small-molecule microarray, COS7 lysate, 635/667 nm fluorescence (AID 1150).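 Note: score pools 667 nm emission and signal to noise measuring lysate protein binding.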 The settings on record: COS7 hTOR1A mutant lysate, 635 nm fluorescence, higher = more signal.
The subject of assay [10] is Sonic hedgehog protein (Shh). Description: small-molecule binders of Shh protein, primary screen, biochemical, small-molecule microarray, 635/667 nm fluorescence (AID 1151).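 Note: Shh protein binding to compounds spotted on small-molecule microarray slides; score combines spot fluorescence intensity with signal-to-noise across triplicate slides.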 As to conditions: small-molecule microarray binding, 635 nm fluorescence; higher = more signal.
A short description of assay [11]: E. coli DRC41 culture turbidity changes, primary screen, E. coli filamentation inducer project, strain DRC41, OD650, 48 h (AID 1152).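 Note: E. coli MC1000 strain DRC41 lacking acrAB efflux pump and sulA.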 As to conditions: E. coli DRC41 (acrAB sulA), higher = more signal, called active from +8 up or from −8 down.
Assay [12] can be described thus: small-molecule binders of probe aLefty1, primary screen, biochemical, small-molecule microarray, 635/667 nm fluorescence (AID 1153).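 Note: score merges spot fluorescence with signal-to-noise ratio from the scanned slide images.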 The settings on record: higher = more signal.
Assay [13] is described as follows: PSAC antagonists in infected red cells, primary screen, cell-based, P. falciparum Indochina, OD700, 1 h (AID 1154). The settings on record: P. falciparum Indochina infected RBC osmotic lysis, higher = more signal, called active from +8 up or from −8 down.
The nature of assay [14]: PSAC antagonists in infected red cells, primary screen, cell-based, P. falciparum Indochina, OD700, 2 h (AID 1155).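 Note: lysis reports solute entry through the parasite surface anion channel PSAC; channel blockers reduce lysis of infected cells.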 The settings on record: P. falciparum Indochina infected erythrocytes, osmotic lysis OD700; higher = more signal, called active from +8 up or from −8 down.
Assay [15] can be described thus: osmotic lysis modulators in infected erythrocytes, primary screen, PSAC antagonist project, cell-based, P. falciparum Indochina, OD700, 3 h (AID 1156). As to conditions: higher = more signal, called active from +8 up or from −8 down.
Assay [16] in a line: PSAC antagonists in infected red cells, primary screen, cell-based, P. falciparum Indochina, OD700, 18 h (AID 1157). The settings on record: P. falciparum Indochina infected erythrocytes, osmotic lysis OD700, 18 h; higher = more signal, called active from +8 up or from −8 down.
Assay [17] can be described thus: modulators of S6 phosphorylation in cells, primary screen, cell-based, A549, cytoblot, luminescence, serum-stimulated (AID 1158).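 Note: serum-stimulated A549 lung adenocarcinoma cells; signal is phosphorylated S6 detected by cytoblot immunostaining with HRP secondary.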 The settings on record: A549 phospho-S6 cytoblot, 5 h, higher = more signal.
The target in assay [18] is NADPH oxidase 2 (Homo sapiens) (UniProt P04839). The experiment in a line: NOX2-dependent H2O2 signal modulators, primary screen, NOX inhibitor project, cell-based, HEK293-NOX2, PMA-stimulated, Amplex Red fluorescence (AID 1159). Note: test concentration not given here. As to conditions: 45 min, higher = more signal, called active from +8 up or from −8 down.
Chain of NADPH oxidase 2 (Homo sapiens) (P04839 whole entry, looked up): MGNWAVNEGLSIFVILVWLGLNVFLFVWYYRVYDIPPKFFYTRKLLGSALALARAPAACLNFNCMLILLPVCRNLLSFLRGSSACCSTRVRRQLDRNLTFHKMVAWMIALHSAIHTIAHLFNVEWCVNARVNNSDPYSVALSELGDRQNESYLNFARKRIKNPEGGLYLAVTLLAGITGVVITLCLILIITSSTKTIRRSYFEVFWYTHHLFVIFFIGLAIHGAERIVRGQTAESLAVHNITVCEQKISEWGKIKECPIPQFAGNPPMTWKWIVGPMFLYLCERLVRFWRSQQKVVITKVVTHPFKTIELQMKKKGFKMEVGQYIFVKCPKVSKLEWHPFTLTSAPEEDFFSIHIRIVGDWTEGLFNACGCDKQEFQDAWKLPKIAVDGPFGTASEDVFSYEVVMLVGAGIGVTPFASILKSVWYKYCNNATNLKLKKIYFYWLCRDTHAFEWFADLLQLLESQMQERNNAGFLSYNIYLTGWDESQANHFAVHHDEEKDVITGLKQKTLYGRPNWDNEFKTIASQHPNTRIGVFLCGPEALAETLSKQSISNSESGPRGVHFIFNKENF
Assay [19] addresses NADPH oxidase 4 (Homo sapiens) (UniProt Q9NPH5). The experiment in a line: NOX4-dependent H2O2 signal modulators, primary screen, NOX inhibitor project, cell-based, HEK293-NOX4, tetracycline-induced, Amplex Red fluorescence (AID 1160). As to conditions: 45 min, higher = more signal, called active from +8 up or from −8 down.
The target in assay [20] is NADPH oxidase 5 (Homo sapiens) (UniProt Q96PH1). The experiment in a line: NOX5-dependent H2O2 signal modulators, primary screen, NOX inhibitor project, cell-based, HEK293-NOX5, Amplex Red fluorescence (AID 1161). As to conditions: HEK293-NOX5, ionomycin, 45 min, higher = more signal.
Chain of NADPH oxidase 5 (Homo sapiens) (Q96PH1 whole entry, looked up): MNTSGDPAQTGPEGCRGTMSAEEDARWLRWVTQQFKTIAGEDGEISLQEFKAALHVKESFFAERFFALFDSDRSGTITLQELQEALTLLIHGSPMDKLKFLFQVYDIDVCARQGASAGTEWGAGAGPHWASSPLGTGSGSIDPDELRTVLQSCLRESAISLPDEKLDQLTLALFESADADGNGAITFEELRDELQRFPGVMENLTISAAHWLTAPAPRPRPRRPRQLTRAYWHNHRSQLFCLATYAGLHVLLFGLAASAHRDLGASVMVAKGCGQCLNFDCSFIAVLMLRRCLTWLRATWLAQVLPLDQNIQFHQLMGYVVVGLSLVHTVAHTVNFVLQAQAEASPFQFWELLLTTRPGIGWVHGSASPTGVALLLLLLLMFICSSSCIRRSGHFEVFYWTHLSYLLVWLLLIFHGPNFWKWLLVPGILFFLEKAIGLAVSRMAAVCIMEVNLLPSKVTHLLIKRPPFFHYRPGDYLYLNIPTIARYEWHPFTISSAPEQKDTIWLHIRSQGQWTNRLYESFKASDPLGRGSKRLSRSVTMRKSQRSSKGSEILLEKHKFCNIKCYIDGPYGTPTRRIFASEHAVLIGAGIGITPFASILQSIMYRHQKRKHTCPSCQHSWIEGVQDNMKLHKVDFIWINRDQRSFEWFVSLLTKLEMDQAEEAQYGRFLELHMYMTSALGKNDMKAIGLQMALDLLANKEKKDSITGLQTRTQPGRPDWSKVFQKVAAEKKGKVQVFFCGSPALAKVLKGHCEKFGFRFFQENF

Chain of Streptavidin (Streptomyces avidinii) (P22629 whole entry, looked up): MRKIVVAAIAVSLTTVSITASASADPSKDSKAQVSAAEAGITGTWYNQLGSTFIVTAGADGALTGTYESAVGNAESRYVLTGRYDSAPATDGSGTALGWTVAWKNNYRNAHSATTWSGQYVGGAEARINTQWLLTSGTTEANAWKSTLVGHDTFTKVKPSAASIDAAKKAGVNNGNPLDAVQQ
Chain of NADPH oxidase 4 (Homo sapiens) (Q9NPH5 whole entry, looked up): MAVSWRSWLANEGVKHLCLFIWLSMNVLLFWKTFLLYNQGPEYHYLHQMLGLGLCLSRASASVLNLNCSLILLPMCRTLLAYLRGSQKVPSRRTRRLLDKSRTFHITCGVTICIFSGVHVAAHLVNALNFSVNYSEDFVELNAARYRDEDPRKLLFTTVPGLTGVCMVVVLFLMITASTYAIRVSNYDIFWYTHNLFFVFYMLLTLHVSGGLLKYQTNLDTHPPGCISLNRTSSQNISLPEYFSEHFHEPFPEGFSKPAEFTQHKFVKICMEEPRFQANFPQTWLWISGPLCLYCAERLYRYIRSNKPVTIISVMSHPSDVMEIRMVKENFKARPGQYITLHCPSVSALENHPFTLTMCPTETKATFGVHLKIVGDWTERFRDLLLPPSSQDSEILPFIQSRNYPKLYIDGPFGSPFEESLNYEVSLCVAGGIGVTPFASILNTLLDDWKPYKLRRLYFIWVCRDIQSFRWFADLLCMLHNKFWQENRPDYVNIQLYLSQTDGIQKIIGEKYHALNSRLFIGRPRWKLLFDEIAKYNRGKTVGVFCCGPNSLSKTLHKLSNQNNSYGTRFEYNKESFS

For the compound `CCCNC(=O)[C@@H]1c2ccccc2C(=O)N(c2ccc(C)cn2)[C@H]1c1ccc(CO)cc1`, the composite z-score in assay [1] was -0.108; in [6], -0.372; in assay [7] it was -0.108; in the assay with Torsin-1A (Homo sapiens) [8] it was -0.291; in the assay with Torsin-1A (Homo sapiens) [9] it was -0.397; in assay [10] it was -0.013. The same compound had a composite z-score in assay [12] of -0.303. In addition, the z-score in [2] was 0.62 (inactive); in [3], 0.242 (inactive); in [4], -0.412 (inactive); in assay [5], 0.538 (inactive); in assay [11] it was -0.292 (inactive); in assay [13], 1.97 (inactive). For the same compound, the z-score in assay [14] was -0.0991 (inactive); in assay [15], 0.562 (inactive); in assay [16], 0.0336 (inactive); in [17], 0.214; in [18], 0.114 (inactive); in assay [19] it was 0.0822 (inactive). In [20], this compound gave a z-score of -0.974.
Turning to `CC(C)NC(=O)[C@@]1(C)c2ccccc2C(=O)N(Cc2cc(F)cc(C(F)(F)F)c2)[C@H]1c1ccc(CO)cc1`, the composite z-score was 0.646 in assay [1]; 0.0926 in [6]; 0.2 in assay [7]; 0.411 with Torsin-1A (Homo sapiens) [8]; 0.916 in the assay with Torsin-1A (Homo sapiens) [9]; 0.903 in assay [10]. The compound also displayed a composite z-score in assay [12] of -0.21. Besides, the z-score in assay [2] was -0.527 (inactive); in [3] it was -0.699 (inactive); in assay [4], 0.648 (inactive); in assay [5] it was -0.237 (inactive); in assay [11], 0.0051 (inactive); in assay [13], 7.03 (inactive). For the same compound, the z-score in assay [14] was 0.429 (inactive); in assay [15], 0.943 (inactive); in assay [16], 0.0608 (inactive); in assay [17], -0.191; in assay [18] it was 0.162 (inactive); in [19], 0.696 (inactive). The compound further had a z-score in assay [20] of -0.117.
Consider `O=C1[C@H]2[C@H]3[C@H](O)[C@H](O)CC(=NO[C@@H]4O[C@H](CO)[C@@H](O)[C@H](O)[C@H]4O)[C@H]3CC[C@H]2C(=O)N1Cc1ccc2c(c1)OCO2`, for which the composite z-score is -0.228 in assay [1]; 0.595 in assay [6]; -0.0719 in assay [7]; 0.838 with Torsin-1A (Homo sapiens) [8]; 0.181 with Torsin-1A (Homo sapiens) [9]; -0.928 in [10]. Further, the composite z-score in assay [12] is 0.122. Besides, the z-score in [2] was -0.402 (inactive); in [3], 1.58 (inactive); in [4], 0.525 (inactive); in assay [5], -0.576 (inactive); in [11] it was 0.614 (inactive); in [13], 15.5 (active). Besides, the z-score in [14] was 2.09 (inactive); in [15], 0.0435 (inactive); in assay [16], 1.04 (inactive); in assay [17], -0.438; in assay [18], -2.58 (inactive); in assay [19], 0.514 (inactive). Moreover, in [20], the z-score came to 1.55.
With `COc1ccc(O[C@H]2C=C[C@@H](c3ccccc3)O[C@@H]2COC(=O)CCC(C)=NOC[C@@H](C)[C@H](OCc2ccccc2)C(C)C)cc1`, the composite z-score in [1] is -0.348; in assay [6], -0.892; in assay [7], -0.203; with Torsin-1A (Homo sapiens) [8] it was -0.416; with Torsin-1A (Homo sapiens) [9], -0.632; in assay [10] it was -0.155. The composite z-score in assay [12] is -0.278. Moreover, the z-score in [2] was -1.55 (inactive); in assay [3], -0.0552 (inactive); in assay [4], -0.901 (inactive); in assay [5], 0.468 (inactive); in assay [11], -0.72 (inactive); in assay [13] it was 0.857 (inactive). For the same compound, the z-score in assay [14] is 0.55 (inactive); in [15], 0.607 (inactive); in [16], 0.294 (inactive); in [17], -0.656; in [18], 0.796 (inactive); in [19], 0.478 (inactive). For the same compound, the z-score in [20] was 0.329.
